These results are taken from PubChem BioAssay (NCI).

Assay in all cases: NCI-60 one-dose screen, 48 h (100 = growth as untreated, 0 = no growth, -100 = all killed)
Details in all cases: 10 µM unless noted

For test [1], the system named is HCT-15 colon.
Test [2] concerns HT29 colon.
For test [3], the system named is SNB-75 CNS.
Test [4] deals with SNB-19 CNS.
The subject of test [5] is U251 CNS.
Test [6] concerns PC-3 prostate.
Test [7] deals with SK-MEL-5 melanoma.
The subject of test [8] is UACC-62 melanoma.
The subject of test [9] is LOX IMVI melanoma.
Test [10] deals with SK-MEL-28 melanoma.
Test [11] concerns SK-MEL-2 melanoma.
For test [12], the system named is SN12C renal.
Test [13] relates to UO-31 renal.
In test [14] the test system is TK-10 renal.
The test system of test [15] is ACHN renal.
The test system of test [16] is CAKI-1 renal.
Test [17] has as its system A498 renal.
Test [18] has as its system CCRF-CEM leukemia.
Test [19] concerns MOLT-4 leukemia.
Test [20] deals with EKVX NSCLC.

About 83,000 compounds went through this panel and 20% of them were active in at least one assay; those are over-represented in the sample as a whole.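 Testing used 96-well plates and a 48-hour single-concentration exposure. Example: -40 means 40% of the starting cells died.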 Unmarked numbers belong to inactive results. Activity calls are given as the source filed them. Rule for the calls: active = growth percent below 10; inactive = the rest.

For `O=C(Nc1nc2ccccc2[nH]1)C(=O)Nc1nc2ccccc2[nH]1`, the growth in [1] is 86.2%; in [2], 107%; in test [3] it was 93.4%; in test [4] it was 101%; in test [5], 96.5%; in test [6], 85.7%. For the same compound, the growth in test [7] is 99.2%; in [8], 97.5%; in [9], 93.5%; in [10], 107%; in test [11] it was 98.8%; in test [12], 94.5%. In addition, the growth is 69.6% in test [13]; 132% in test [14]; 93.4% in [15]; 91.5% in test [16]; 99.1% in test [17]; 94.7% in test [18]. The growth in test [19] is 103%.

As to `CC1=C(C/C=C(\C)CCC[C@H](C)CCC[C@H](C)CCCC(C)C)C(=O)c2ccccc2C1=O`, the growth was 104% in test [1]; 105% in [2]; 95.1% in test [3]; 101% in [4]; 98.5% in test [5]; 98.2% in test [6]. Moreover, the growth was 112% in test [7]; 105% in [8]; 96.4% in [9]; 128% in test [10]; 114% in test [11]; 114% in test [20]. Besides, the growth in [13] is 71.7%; in test [14], 95.6%; in test [15] it was 104%; in test [16] it was 103%; in test [17], 101%; in test [18] it was 102%. The growth in [19] is 101%.

As for `Cc1ccc(NS(=O)(=O)c2ccc(-c3cnc(C4CC4)o3)cc2)cc1`, the growth in test [1] was 17.5%; in test [2], 12%; in test [3] it was 18.8%; in [4] it was 37.6%; in test [5], 39.9%; in test [6], 49.7%. Also, the growth in test [7] was 15%; in test [8], 27.3%; in test [9] it was 39.2%; in [10], 53.9%; in [12], 42.2%; in test [13], 55.3%. The growth in [14] was 64.9%; in test [15] it was 46.6%; in test [16], 38.8%; in test [18], 35.5%; in [19], 32%.

As for `COc1ccc(Nc2nc(NCCNc3ccnc4cc(Cl)ccc34)nc(N3CCOCC3)n2)cc1`, the growth is 15.1% in test [1]; 4.28% (active) in [2]; 38.4% in test [3]; 78% in test [4]; 48.2% in [5]; 43.8% in test [6]. In addition, the growth in test [7] was 48.7%; in test [8], 74.2%; in [9], 40.2%; in test [10], -80.7% (active); in [12] it was 61.4%; in test [13], 45.3%. The growth was 103% in test [14]; 63.2% in test [15]; 80.2% in [16]; -17.7% (active) in [17]; 56.4% in test [18]; 35.6% in test [19].

Consider `COc1ccc(C2OCC(C)(C)CO2)cc1OC`, for which the growth is 106% in [1]; 109% in [2]; 102% in test [3]; 112% in test [4]; 94.8% in test [5]; 95% in test [6]. Moreover, the growth was 96.5% in [7]; 99.9% in [8]; 95.2% in [9]; 121% in test [10]; 106% in test [11]; 98.5% in test [12]. The growth was 89.8% in test [13]; 109% in [14]; 107% in test [15]; 115% in test [17]; 94.3% in [18]; 100% in test [19].

With `CCOC(=O)c1c(-c2cc(OC)c(OC)c(OC)c2)csc1N`, the growth in [1] is 66.9%; in test [2], 71.9%; in test [3], 84.2%; in [4], 108%; in test [5], 97.2%; in [6], 88.6%. For the same compound, the growth in test [8] is 88.6%; in test [9], 95.4%; in [10], 91.1%; in test [11] it was 101%; in test [20], 110%; in test [12], 105%. In addition, the growth is 75.9% in [13]; 93.3% in [14]; 99.2% in [15]; 68.1% in test [16]; 101% in [17]; 83.7% in test [18]. Besides, the growth in [19] is 92.3%.

On to `COc1ccc(NC(=O)c2ccc3c(c2)nc(-c2ccc(Cl)cc2)n3-c2cc(C(C)(C)C)[nH]n2)cc1`, for which the growth is 82.6% in [1]; 116% in [2]; 77.8% in test [3]; 82.6% in test [4]; 83.3% in test [5]; 68.1% in [6]. Moreover, the growth was 70.7% in test [7]; 79.6% in test [8]; 95.4% in test [10]; 92.7% in test [11]; 86% in test [12]; 62.4% in test [13]. In addition, the growth in test [14] was 75.8%; in test [15], 90.1%; in test [16], 61%; in test [17], 62.2%; in test [19], 55.1%.

For `COc1ccc(-c2nn(-c3ccc(NC(=O)c4ccc(Cl)c(Cl)c4)cc3)cc2-c2ccncc2)cc1Cl`, the growth in test [1] was -1.71% (active); in test [2], -27.7% (active); in test [3], 59.4%; in [4], 56.7%; in test [5], 25%; in test [6], 26.7%. For the same compound, the growth in [7] was 5.09% (active); in test [8] it was 24.5%; in test [10] it was 65.8%; in [11] it was 43.5%; in [20], 56.4%; in test [12] it was 80.5%. For the same compound, the growth in test [13] was 2.82% (active); in test [15], 52.6%; in test [16], -13.7% (active); in test [17], -0.135% (active); in [18], 37.4%; in [19], 13.8%.

As for `COc1ccc(Cn2c(Br)c3c(c2-c2cc(OC)c(OC)c(OC)c2)CCc2sc(N)nc2-3)cc1`, the growth in test [1] is 18.8%; in test [2], -12.4% (active); in test [3], -0.745% (active); in test [4] it was 55.4%; in [5] it was 21.8%; in test [6], 28.8%. In addition, the growth was 10.1% in test [7]; 25.5% in [8]; 33.5% in test [9]; 33.9% in test [10]; 31.9% in [12]; 35.2% in test [13]. The growth in [14] was 46.2%; in test [15], 42.1%; in test [16] it was 44.7%; in test [17] it was -15.8% (active); in test [18], 3.52% (active); in test [19], 8.47% (active).

For `c1ccc2c(c1)oc1cc3c(cc12)nnc1cccn13`, the growth was 104% in [1]; 103% in [2]; 91.7% in test [3]; 108% in test [4]; 97.2% in [5]; 100% in test [6]. The growth in [7] is 98.2%; in test [8], 106%; in test [9], 112%; in [10], 116%; in test [20] it was 80.9%; in [12] it was 103%. Further, the growth in test [13] was 64.9%; in test [15], 99.8%; in test [16] it was 91.1%; in test [17], 111%; in test [18], 109%; in test [19], 108%.
